Source: PubChem BioAssay
For part of these data: Results with a measured potency or affinity are listed apart. Calls of active or inactive are those of the source. Unless noted, the rule behind the calls is not given here.

Tests used:
[1] = antimalarial activity against Dd2 strain (AID 2302;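 active = growth inhibition above 50% at the single 2 µM test dose, taken to imply half-maximal potency below 2 µM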;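 note: 0% = DMSO untreated growth and 100% = chloroquine plus artemisinin killed control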); conditions: P. falciparum Dd2 in RBCs, LDH growth readout, 72 h; at 2 µM; stronger effect = higher value
[2] = human hepatoma cell viability loss – ATP luminescence, cytotoxicity control for P. falciparum antimalarial project, primary screen (AID 2303;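 active = inhibition above 50%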;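 note: 0% = DMSO wells and 100% = digitonin-killed cells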); conditions: HepG2 viability, 24-48 h, at 10 µM, stronger effect = higher value
[3] = molecular target: L-lactate dehydrogenase (Plasmodium falciparum (isolate CDC / Honduras)) (UniProt Q27743); assay: PfLDH activity inhibition – cell lysate, 3D7 strain, counter-screen for P. falciparum growth inhibition project (AID 2304);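 note: 0% = vehicle and 100% = reference inhibitor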; conditions: P. falciparum 3D7 crude extract, LDH APAD/NBT absorbance; at 2 µM; stronger effect = higher value
[4] = inhibition of 3D7 malaria parasite growth – strain 3D7 (AID 2306);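 note: 0% = DMSO wells and 100% = chloroquine plus artemisinin control wells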; conditions: P. falciparum 3D7 erythrocytic growth, LDH absorbance, 72 h; at 2 µM; stronger effect = higher value
[5] = molecular target: Calcium-dependent protein kinase 1 (Plasmodium falciparum (isolate 3D7)) (UniProt P62344); assay: PfCDPK1 kinase inhibitors, biochemical, TCAMS library (AID 1159585; cut-off not given, nearly all actives have IC50 up to about 0.98 µM;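 note: inhibitors leave more ATP so luminescence rises with inhibition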); conditions: recombinant PfCDPK1, Kinase-Glo ATP depletion luminescence
[6] = molecular target: Plasmodium falciparum protein kinase 6 (PK6, PF3D7_1337100) (UniProt Q8IDW1); assay: PfPK6 kinase inhibitors, biochemical, TCAMS library (AID 1159586); conditions: recombinant PfPK6, Kinase-Glo ATP depletion luminescence
[7] = molecular target: Protein kinase 7 (PK7), Plasmodium falciparum 3D7 (PF3D7_0213400) (UniProt Q7YTF7); assay: inhibition of Plasmodium PK7 catalytic activity – biochemical, TCAMS antimalarial set, Kinase-Glo luminescence (AID 1159587); conditions: recombinant PfPK7, Kinase-Glo ATP depletion luminescence
[8] = molecular target: Calcium-dependent protein kinase 4 (Plasmodium falciparum (isolate 3D7)) (UniProt Q8IBS5); assay: PfCDPK4 kinase inhibitors, biochemical, TCAMS library (AID 1159588; cut-off not given, nearly all actives have IC50 up to about 0.91 µM); conditions: recombinant PfCDPK4, Kinase-Glo ATP depletion luminescence
Sequence of Calcium-dependent protein kinase 4 (Plasmodium falciparum (isolate 3D7)) (Q8IBS5 whole entry, looked up): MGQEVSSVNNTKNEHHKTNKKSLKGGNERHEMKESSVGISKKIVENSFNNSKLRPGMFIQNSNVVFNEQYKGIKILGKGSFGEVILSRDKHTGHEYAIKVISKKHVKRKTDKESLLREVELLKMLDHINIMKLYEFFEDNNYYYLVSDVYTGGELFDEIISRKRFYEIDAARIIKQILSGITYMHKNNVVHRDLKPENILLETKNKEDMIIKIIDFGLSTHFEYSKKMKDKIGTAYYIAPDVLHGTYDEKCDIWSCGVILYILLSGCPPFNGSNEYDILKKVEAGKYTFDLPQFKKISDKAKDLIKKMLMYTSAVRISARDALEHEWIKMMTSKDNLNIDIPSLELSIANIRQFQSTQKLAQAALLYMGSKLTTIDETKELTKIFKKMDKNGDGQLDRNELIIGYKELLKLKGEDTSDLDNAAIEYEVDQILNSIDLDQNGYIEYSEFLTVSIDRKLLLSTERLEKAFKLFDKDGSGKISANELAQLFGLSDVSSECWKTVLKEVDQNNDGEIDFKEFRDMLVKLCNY

Sequence of L-lactate dehydrogenase (Plasmodium falciparum (isolate CDC / Honduras)) (Q27743 whole entry, looked up): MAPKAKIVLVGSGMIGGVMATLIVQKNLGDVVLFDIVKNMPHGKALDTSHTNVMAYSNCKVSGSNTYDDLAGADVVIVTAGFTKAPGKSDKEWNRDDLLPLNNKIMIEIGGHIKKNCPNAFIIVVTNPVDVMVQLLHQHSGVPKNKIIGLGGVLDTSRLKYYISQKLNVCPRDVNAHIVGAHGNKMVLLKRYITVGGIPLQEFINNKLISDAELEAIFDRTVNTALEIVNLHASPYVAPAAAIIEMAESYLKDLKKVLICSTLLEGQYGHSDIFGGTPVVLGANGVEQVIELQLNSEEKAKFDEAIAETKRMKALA
Sequence of Plasmodium falciparum protein kinase 6 (PK6, PF3D7_1337100) (Q8IDW1 1-305): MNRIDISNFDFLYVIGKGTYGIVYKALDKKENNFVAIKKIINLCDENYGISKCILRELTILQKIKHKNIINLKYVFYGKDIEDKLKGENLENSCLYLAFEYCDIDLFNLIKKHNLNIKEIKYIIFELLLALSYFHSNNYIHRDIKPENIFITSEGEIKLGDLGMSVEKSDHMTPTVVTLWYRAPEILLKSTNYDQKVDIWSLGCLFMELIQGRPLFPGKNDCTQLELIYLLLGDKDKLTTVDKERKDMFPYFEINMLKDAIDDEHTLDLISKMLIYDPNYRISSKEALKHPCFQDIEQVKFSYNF
Sequence of Protein kinase 7 (PK7), Plasmodium falciparum 3D7 (PF3D7_0213400) (Q7YTF7 1-343): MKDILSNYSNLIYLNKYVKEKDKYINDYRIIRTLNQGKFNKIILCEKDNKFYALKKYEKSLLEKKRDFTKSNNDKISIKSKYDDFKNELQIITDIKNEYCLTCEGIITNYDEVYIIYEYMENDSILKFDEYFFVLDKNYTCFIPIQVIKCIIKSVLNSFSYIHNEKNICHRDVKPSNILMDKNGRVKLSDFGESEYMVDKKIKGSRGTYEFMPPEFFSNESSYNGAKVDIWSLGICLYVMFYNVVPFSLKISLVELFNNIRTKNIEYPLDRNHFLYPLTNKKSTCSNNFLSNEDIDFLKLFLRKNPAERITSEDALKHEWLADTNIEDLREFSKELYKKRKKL
Sequence of Calcium-dependent protein kinase 1 (Plasmodium falciparum (isolate 3D7)) (P62344 whole entry, looked up): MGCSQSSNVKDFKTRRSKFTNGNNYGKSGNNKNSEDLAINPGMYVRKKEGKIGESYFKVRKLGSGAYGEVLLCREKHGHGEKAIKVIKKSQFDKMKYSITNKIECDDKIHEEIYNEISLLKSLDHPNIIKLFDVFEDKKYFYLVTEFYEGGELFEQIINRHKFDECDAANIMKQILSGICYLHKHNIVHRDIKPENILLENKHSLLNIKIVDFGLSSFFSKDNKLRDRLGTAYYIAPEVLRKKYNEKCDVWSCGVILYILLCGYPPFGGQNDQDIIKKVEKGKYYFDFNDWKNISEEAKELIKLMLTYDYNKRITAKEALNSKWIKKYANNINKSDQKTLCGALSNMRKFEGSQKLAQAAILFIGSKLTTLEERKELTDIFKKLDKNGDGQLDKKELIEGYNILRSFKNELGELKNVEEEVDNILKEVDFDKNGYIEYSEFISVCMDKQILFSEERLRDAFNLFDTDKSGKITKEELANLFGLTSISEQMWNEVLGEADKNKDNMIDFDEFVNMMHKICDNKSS

CNCCNCc1ccc(-c2ccc(-c3nc4ccc(F)cc4[nH]3)cc2)cc1
active: growth inhibition [1] 97% | growth inhibition [4] 98%
inactive: inhibition [2] 30% | inhibition [3] 4% | outcome [5] | outcome [6] | outcome [7] | outcome [8]

CCCNCc1ccc(-c2ccc(CN(Cc3ccc4c(c3)OCO4)C(=O)[C@H]3CCCO3)cc2)nc1
inactive: growth inhibition [1] 39% | inhibition [2] 18% | inhibition [3] -3% | outcome [5] | outcome [6] | outcome [7] | outcome [8]
active: growth inhibition [4] 90%

CC(C)[C@@H](C(=O)NCc1cccc(C(F)(F)F)c1)N1C(=O)CCC1C(=O)Nc1ccc([N+](=O)[O-])cc1 (some centres not stated)
active: growth inhibition [4] 94%
inactive: growth inhibition [1] 2% | inhibition [2] -5% | inhibition [3] -2% | outcome [5] | outcome [6] | outcome [7] | outcome [8]

Cc1ccccc1Oc1nc2ccccc2nc1SCC(=O)NC(C)C
inactive: inhibition [2] -14% | inhibition [3] -1% | outcome [5] | outcome [6] | outcome [7] | outcome [8]
active: growth inhibition [1] 55% | growth inhibition [4] 97%

CNC(=O)c1cnc(Nc2ccc(N3CCOCC3)cc2)nc1Nc1cccc(OC)c1
inactive: growth inhibition [1] 41% | inhibition [2] 2% | inhibition [3] -2% | outcome [5] | outcome [6] | outcome [7] | outcome [8]
active: growth inhibition [4] 96%

Cn1ccnc1CNC(=O)c1ccc(-c2cccc(-c3nc4ccc(F)cc4[nH]3)c2)cc1
active: growth inhibition [4] 96%
inactive: growth inhibition [1] 8% | inhibition [2] 8% | inhibition [3] 7% | outcome [5] | outcome [6] | outcome [7] | outcome [8]

Cc1cccc2[nH]c(-c3ccc(-c4cccc(CN5CCC(N)C5)c4)s3)nc12 (configuration not stated)
active: growth inhibition [1] 78% | growth inhibition [4] 95%
inactive: inhibition [2] 16% | inhibition [3] 1% | outcome [5] | outcome [6] | outcome [7] | outcome [8]

Nc1nc(N)c2c(ccc3c2ccn3Cc2cccc3ccccc23)n1
inactive: inhibition [3] -3% | outcome [5] | outcome [6] | outcome [7] | outcome [8]
active: growth inhibition [1] 95% | inhibition [2] 65% | growth inhibition [4] 99%

Cc1cc(O)c(CNC2CCCCC2)cc1C
active: growth inhibition [1] 95% | growth inhibition [4] 95%
inactive: inhibition [2] 6% | inhibition [3] -2% | outcome [5] | outcome [6] | outcome [7] | outcome [8]

Cc1ccc(OC2CCN(CCCCC3(C)C(=O)Nc4ccccc43)CC2)cc1 (configuration not stated)
active: inhibition [2] 63% | growth inhibition [4] 100%
inactive: growth inhibition [1] 2% | inhibition [3] -3% | outcome [5] | outcome [6] | outcome [7] | outcome [8]

NC(=O)c1cc(-c2ccccc2)cc2c(C3CCC(NCc4ccccc4)C3)c[nH]c12 (configuration not stated)
inactive: growth inhibition [1] 30% | inhibition [3] -7% | outcome [5] | outcome [6] | outcome [7] | outcome [8]
active: inhibition [2] 99% | growth inhibition [4] 95%

Cc1cc(-c2ccc(S(=O)(=O)Nc3cc4c(cc3OC(C)C)CCN(C)CC4)cc2)ccc1Cl
inactive: growth inhibition [1] 19% | inhibition [2] 33% | inhibition [3] -1% | outcome [5] | outcome [6] | outcome [7] | outcome [8]
active: growth inhibition [4] 90%

CC(C)c1ccc(N2CCN(CCCCNC(=O)c3ccc(NC(=O)c4cc(Cl)cc(Cl)c4)cc3)CC2)cc1
inactive: inhibition [2] 12% | inhibition [3] 8% | outcome [5] | outcome [6] | outcome [7] | outcome [8]
active: growth inhibition [1] 86% | growth inhibition [4] 101%

Cc1[nH]c(C)c(-c2ccc(-c3ccccc3F)nc2)c(=O)c1Cl
active: growth inhibition [1] 97% | growth inhibition [4] 97%
inactive: inhibition [2] 7% | inhibition [3] 6% | outcome [5] | outcome [6] | outcome [7] | outcome [8]

CCN(CC)CCNC(=O)c1ccc(NC(=O)c2oc3c(Cl)cccc3c2C)cc1
active: growth inhibition [1] 68% | growth inhibition [4] 98%
inactive: inhibition [2] 24% | inhibition [3] 5% | outcome [5] | outcome [6] | outcome [7] | outcome [8]

CCc1cc(=O)[nH]c(-n2nc(C)cc2NC(=O)CC(c2ccccc2)c2ccccc2)n1
inactive: inhibition [2] 37% | inhibition [3] 4% | outcome [5] | outcome [6] | outcome [7] | outcome [8]
active: growth inhibition [1] 75% | growth inhibition [4] 92%

NC1CCCN(Cc2cccc(-c3ccc(-c4nc5ccc(F)cc5[nH]4)cc3)c2)C1 (configuration not stated)
active: growth inhibition [1] 99% | growth inhibition [4] 101%
inactive: inhibition [2] 40% | inhibition [3] -3% | outcome [5] | outcome [6] | outcome [7] | outcome [8]

CC1CN(CC(O)Cn2c3ccc(Br)cc3c3cc(Br)ccc32)CC(C)O1 (configuration not stated)
inactive: inhibition [2] -1% | inhibition [3] 3% | outcome [5] | outcome [6] | outcome [7] | outcome [8]
active: growth inhibition [1] 100% | growth inhibition [4] 102%

O=C(Nc1cccc(CN2CCCN(Cc3ncc[nH]3)CC2)c1)c1ccc(-c2ccccc2)cc1
inactive: inhibition [2] 23% | inhibition [3] -5% | outcome [5] | outcome [6] | outcome [7] | outcome [8]
active: growth inhibition [1] 56% | growth inhibition [4] 101%

CCc1c[nH]c2c(N3CCCCC3=O)cc(C(=O)N[C@@H](Cc3ccccc3)[C@H](O)CNCc3cccc(OC)c3)cc12
inactive: inhibition [2] 8% | inhibition [3] -1% | outcome [5] | outcome [6] | outcome [7] | outcome [8]
active: growth inhibition [1] 99% | growth inhibition [4] 101%

CN(C)CCNC(=O)c1ccc2c(c1)n(C1CCN(S(=O)(=O)c3ccc(-c4ccccc4)cc3)CC1)c(=O)n2CC1CCCCC1
active: growth inhibition [1] 66% | growth inhibition [4] 100%
inactive: inhibition [2] 47% | inhibition [3] -2% | outcome [5] | outcome [6] | outcome [7] | outcome [8]

O=c1cc(NCCCNC2CCCc3c2ccc2ccccc32)[nH]c2ccccc12 (configuration not stated)
active: growth inhibition [4] 94%
inactive: growth inhibition [1] 30% | inhibition [2] -1% | inhibition [3] -2% | outcome [5] | outcome [6] | outcome [7] | outcome [8]

CC(=O)Nc1ccc(OCCCCN(Cc2ccccc2C(F)(F)F)c2ccc(C#N)c(C(F)(F)F)c2)cc1
inactive: growth inhibition [1] 47% | inhibition [2] -3% | inhibition [3] 1% | outcome [5] | outcome [6] | outcome [7] | outcome [8]
active: growth inhibition [4] 80%

O=C(Nc1cccc(-c2csc(-c3nc4ccccc4[nH]3)c2)c1)c1cccnc1
inactive: growth inhibition [1] 45% | inhibition [2] 18% | inhibition [3] -5% | outcome [5] | outcome [6] | outcome [7] | outcome [8]
active: growth inhibition [4] 98%

COC(=O)CCCCCOc1cc(Cc2cnc(N)nc2N)cc(OC)c1OC
inactive: growth inhibition [1] -3% | inhibition [2] -15% | inhibition [3] 2% | outcome [5] | outcome [6] | outcome [7] | outcome [8]
active: growth inhibition [4] 90%

CCNc1cc(C(=O)N[C@@H](Cc2ccccc2)[C@H](O)CNCc2ccc3c(c2)OCCO3)cc(N2CCCCS2(=O)=O)c1
active: growth inhibition [4] 95%
inactive: growth inhibition [1] 45% | inhibition [2] -1% | inhibition [3] -1% | outcome [5] | outcome [6] | outcome [7] | outcome [8]

CC(C)(C)c1ccc(S(=O)(=O)Nc2ccccc2N2CCOCC2)cc1
inactive: inhibition [2] 11% | inhibition [3] 1% | outcome [5] | outcome [6] | outcome [7] | outcome [8]
active: growth inhibition [1] 60% | growth inhibition [4] 90%

CCCCCC(=O)N1CCOC(CCN2CCc3c(c4ccccc4n3C)C2)(c2ccc(Cl)c(Cl)c2)C1 (configuration not stated)
active: growth inhibition [1] 80% | growth inhibition [4] 95%
inactive: inhibition [2] 24% | inhibition [3] 1% | outcome [5] | outcome [6] | outcome [7] | outcome [8]

Cc1ccc2[nH]cc(/C=C/C(=O)NC3CCC(CCN4CCc5ccc(C#N)cc5CC4)CC3)c2c1 (configuration not stated)
active: growth inhibition [4] 93%
inactive: growth inhibition [1] 49% | inhibition [2] 11% | inhibition [3] -4% | outcome [5] | outcome [6] | outcome [7] | outcome [8]

Cc1cc(N[C@@H](Cc2ccccc2)C(=O)Nc2ccccc2)nc(NCCN2CCCC2)n1
active: growth inhibition [4] 94%
inactive: growth inhibition [1] -5% | inhibition [2] 8% | inhibition [3] 0% | outcome [5] | outcome [6] | outcome [7] | outcome [8]

CCn1c(-c2nonc2N)nc2cnc(Oc3cccc(NC(=O)c4ccc(OCCN5CCCCC5)cc4)c3)cc21
inactive: growth inhibition [1] 7% | inhibition [2] 16% | inhibition [3] -1% | outcome [5] | outcome [6] | outcome [7] | outcome [8]
active: growth inhibition [4] 98%

COc1cc2cc(C(=O)Nc3ccccc3)c(N)nc2cc1OC
active: growth inhibition [4] 90%
inactive: growth inhibition [1] -2% | inhibition [2] 0% | inhibition [3] -1% | outcome [5] | outcome [6] | outcome [7] | outcome [8]

Cc1c[nH]c2cc(/C=C/C(=O)NC3CCC(CCN4CCc5ccc(C#N)cc5CC4)CC3)ccc12 (configuration not stated)
inactive: inhibition [2] -1% | inhibition [3] -2% | outcome [5] | outcome [6] | outcome [7] | outcome [8]
active: growth inhibition [1] 59% | growth inhibition [4] 95%

O=C(/C=C/c1ccc(Cl)c(Cl)c1)NCCCCCN1CCC(NC(=O)c2ccc(F)cc2F)CC1
active: growth inhibition [4] 96%
inactive: growth inhibition [1] 11% | inhibition [2] 17% | inhibition [3] -3% | outcome [5] | outcome [6] | outcome [7] | outcome [8]

Nc1ccnc(N2CCC(CCOc3ccnc4cc(Cl)ccc34)CC2)c1
active: growth inhibition [1] 99% | growth inhibition [4] 100%
inactive: inhibition [2] 34% | inhibition [3] 4% | outcome [5] | outcome [6] | outcome [7] | outcome [8]

O=C(Nc1ccc2ccccc2n1)c1ccccc1-c1ccccc1
active: growth inhibition [1] 83% | growth inhibition [4] 90%
inactive: inhibition [2] 14% | inhibition [3] 0% | outcome [5] | outcome [6] | outcome [7] | outcome [8]

Cc1cc(C)n(Cc2ccc(C(=O)NCC3CCCCC3)cc2)n1
active: growth inhibition [4] 95%
inactive: growth inhibition [1] 1% | inhibition [2] 0% | inhibition [3] 2% | outcome [5] | outcome [6] | outcome [7] | outcome [8]

CC1CN(Cc2cccc(C#N)c2)CCN1c1ccc(NC(=O)c2cccs2)cc1 (configuration not stated)
inactive: inhibition [2] 4% | inhibition [3] 5% | outcome [5] | outcome [6] | outcome [7] | outcome [8]
active: growth inhibition [1] 93% | growth inhibition [4] 94%

O=C(Nc1ccc(-c2ccccc2)cc1)Nc1cccc(Cn2ncc(N3CCCNCC3)c(Cl)c2=O)c1
inactive: inhibition [2] 14% | inhibition [3] -1% | outcome [5] | outcome [6] | outcome [7] | outcome [8]
active: growth inhibition [1] 52% | growth inhibition [4] 102%
